The other results are listed elsewhere or left out. Values without a mark were called inactive. Active and inactive are the calls of the source. Cut-off read from the data, not from the text of the source: active = activation above about 8.4%; inactive = the rest.
target: Galanin receptor type 2 (Homo sapiens) (UniProt O43603); assay: activators of human galanin receptor 2 – cell-based, confirmation (AID 864); settings: GALR2-expressing cells, agonist activation; at 5.6 µM; hits give high values;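 note: 0% = buffer-only vehicle wells and 100% = full reference agonist response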
Sequence (O43603 whole entry, looked up): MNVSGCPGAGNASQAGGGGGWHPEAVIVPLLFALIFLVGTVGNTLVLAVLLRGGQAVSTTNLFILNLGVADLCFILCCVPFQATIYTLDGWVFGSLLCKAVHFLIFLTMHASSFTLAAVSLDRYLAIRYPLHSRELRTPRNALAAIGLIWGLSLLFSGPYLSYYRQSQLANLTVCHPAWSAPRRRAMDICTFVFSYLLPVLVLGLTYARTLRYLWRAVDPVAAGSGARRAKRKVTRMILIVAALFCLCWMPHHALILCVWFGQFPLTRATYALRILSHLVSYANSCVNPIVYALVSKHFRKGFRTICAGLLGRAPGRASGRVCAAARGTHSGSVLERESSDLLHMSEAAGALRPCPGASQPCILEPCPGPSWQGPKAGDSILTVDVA

Compound | activation
OC(COc1cccc2ccccc12)CN1CCN(c2ccccn2)CC1 (stereo unspecified) | -0.28%
CCN(C(=O)CSc1ncn[nH]1)c1cccc2ccccc12 | -1.13%
COc1cc(SC#N)ccc1N=Cc1c(C)[nH]n(-c2ccc(C)cc2)c1=O | 7.97%
CCOc1ccc(C(O)Cn2c(=N)n(CCN3CCCCC3)c3ccccc32)cc1 (stereo unspecified) | -0.63%
Cc1ccc(Cc2c(C)nc3nc(SCC(=O)NCCN4CCOCC4)nn3c2C)cc1 | -0.11%
COc1ccc(Nc2oc(-c3ccccc3Cl)nc2C#N)cc1 | 2%
Cc1ccc(CCC(=O)Nc2ncc(Cc3cc(Cl)ccc3Cl)s2)o1 | 7.28%
Fc1ccc(N2N=C(c3cccs3)CC2c2ccco2)c(F)c1 (stereo unspecified) | 1.22%
O=C(NC(=S)Nc1ccc(NC(=O)c2cccs2)cc1)c1ccc([N+](=O)[O-])cc1 | -0.89%
C=CCn1c(Oc2ccc(C(=O)OC)cc2)nc2c1c(=O)n(C)c(=O)n2C | 0.25%
CC/C(C)=N/Nc1nc2sc3c(c2c(=O)[nH]1)CC(C)(C)OC3 | -0.45%
COc1ccc(C(=O)CN2C(=O)NC(C)(c3ccc(C)cc3)C2=O)cc1OC (stereo unspecified) | -0.91%
O=[N+]([O-])c1ccccc1SNc1ccccn1 | -0.89%
CC(=O)Oc1ccc(C(C)=O)c2c1OCCO2 | -0.99%
CC(=O)N(Cc1cccs1)C1CCOC(C)(C)C1 (stereo unspecified) | -1%
CCOc1ccc2nc(Nc3nc4ccc(NC(C)=O)cc4s3)sc2c1 | 27.5% (active)
O=C1COc2ccc(NC(=O)N3CCN(c4ccc(F)cc4)CC3)cc2N1 | -0.98%
COC(=O)c1ccc(NC(=O)C(C)N2C(=O)c3ccccc3C2=O)cc1 (stereo unspecified) | -0.71%
CCCOc1ccc(C(=O)C(CCC(CNCC)C(=O)c2ccc(OCCC)cc2)CNCC)cc1 (stereo unspecified) | 16% (active)
Cn1c(=O)oc2cc(S(=O)(=O)N3CCC(C(=O)Nc4ccc(OC(F)(F)F)cc4)CC3)ccc21 | 1.24%
COc1ccccc1N1N=C(c2cccs2)CC1c1ccccc1 (stereo unspecified) | 6.34%
Cc1csc(NC(=O)c2ccc(-c3ccc(Cl)cc3Cl)o2)n1 | -0.78%
COCCN(CCOC)S(=O)(=O)c1ccc(C(=O)Nc2nc3c(s2)CCc2ccccc2-3)cc1 | 5.93%
O=c1oc2cc(O)ccc2cc1-c1ccc(F)cc1 | 2.23%
C=CCN(CC=C)S(=O)(=O)c1ccc(C(=O)Nc2nc3c(s2)CCc2ccccc2-3)cc1 | 2.82%
CC1(C)CC(=O)C=C(NCCN2CCNCC2)C1 | -1.05%

— PubChem BioAssay AID864 (The Scripps Research Institute Molecular Screening Center, 2007)
